# From PubChem BioAssay (NCATS)
# Records with an inconclusive call do not appear. A number with no mark means an inactive call. Calls follow the shape of the dose curve; as a rule, active = well fitted cell-killing curve with a large enough effect; inconclusive = small, poorly fitted or top-dose-only effect, or effect the other way; inactive = flat fitted curve, though single readings scatter.
# System: Tov112D
# Assay: Primary qHTS to identify gynecologic anti-cancer compounds using libraries of approved drugs and bioactive compounds (AID 1345084); also: nearly all actives have a fitted effect of over 55% in size
# Conditions: Gynecologic cancer cell panel viability, ATPlite luminescence, 48 h; series mostly up to 57.5 µM; activity change, negative = cytotoxicity: at the top concentration
# Method in brief: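 Five-point cytotoxicity, 48 h drug exposure at 37 C, 5% CO2, on cells seeded 16 h beforehand. ATP content read by ATPlite luminescence.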
# % is scaled to controls: 0 for no effect and ±100 for the full control effect.
row,Structure (SMILES),"activity change, negative = cytotoxicity [%]"
1,Cc1c(C2=CCN(C(=O)N(C)C(C)C)CC2)nnn1-c1cccnc1F,19.2
2,CC1=C(c2ccc(NC(=O)c3c(F)cccc3F)cc2)CN(c2nccs2)CC1,-3.88
3,CCCc1cc2c(N3CCN(C4=NCC(C)(C)S4)CC3)ncnc2s1,-21.7
4,O=C(NCCO)c1cccc(-c2cc(Nc3ccc(OC(F)(F)F)cc3)ncn2)c1,2.86
5,CS(=O)(=O)Nc1ccc2oc3c(OC(F)F)ccc(C(=O)Nc4c(Cl)cncc4Cl)c3c2c1,7.24
6,O=c1cc(NCCCN[C@@H]2CCOc3c(Br)cc(Br)cc32)[nH]c2ccsc12,17.4
7,Clc1ncoc1-c1c[nH]c2ccccc12,-1.93
8,CCn1c(=O)c(-c2ccc(Cl)cc2Cl)cc2cnc(Nc3ccc(N4CCNCC4)c(F)c3)nc21,-4.39
9,C=C1C(=O)O[C@@H]2/C=C(\C)CC/C=C(\C)CC[C@@H]12,0.072
10,C=C1C(=O)O[C@@H]2[C@H]1CC[C@H](C)[C@]1(CCC(=O)O1)C2(C)O (stereo partly specified),1.24
11,O=C(NCCCNc1nc(Nc2cccc(CN3CCOCC3)c2)ncc1C1CC1)C1CCC1,-1.73
